High-throughput results from PubChem BioAssay.
FBPA Giardia inh – blocks Giardia fructose-bisphosphate aldolase activity; purified Giardia FBPA; Potency, µM (top dose mostly 59.6 µM), for inactives: top-dose activity, negative = inhibition, most hits filed as inhibitors; A8B2U2; 290,000 tested, 0.71% active; note: potency is the fitted concentration of half-maximal effect; % is set by controls: 0 for no effect and ±100 for the full control effect; nearly all actives have a fitted effect of over 55% in size
Target sequence (A8B2U2 whole entry, looked up): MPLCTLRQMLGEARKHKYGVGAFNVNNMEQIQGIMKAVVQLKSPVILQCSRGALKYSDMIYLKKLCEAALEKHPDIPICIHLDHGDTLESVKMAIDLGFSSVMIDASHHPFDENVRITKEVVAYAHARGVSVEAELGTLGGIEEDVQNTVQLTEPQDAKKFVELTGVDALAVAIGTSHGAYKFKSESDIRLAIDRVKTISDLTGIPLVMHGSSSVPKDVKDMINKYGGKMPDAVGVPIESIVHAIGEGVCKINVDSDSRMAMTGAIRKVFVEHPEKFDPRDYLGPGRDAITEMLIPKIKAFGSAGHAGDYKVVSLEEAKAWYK
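40 nM FBPA preincubated 10 min at RT with compound (up to 57.5 uM final), then substrate plus GAPDH/TPI/NAD/arsenate coupling and diaphorase/resazurin added. Fluorescence read after 20 min at RT, 525/598 nm.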
Pf growth 96h – inhibits malaria parasite growth, 96 h; P. falciparum luciferase reporter growth, 96 h; Potency, µM (top dose mostly 28.7 µM), inactives show at the highest dose activity change, negative = inhibition, most hits filed as inhibitors; 320,000 tested, 6.9% active; AID 504834; note: potency is the fitted concentration of half-maximal effect; % is set by controls: 0 for no effect and ±100 for the full control effect
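Luminescence readout: decreased luciferase signal marks inhibited growth of reporter-expressing P. falciparum in infected red cells (2% hematocrit, 0.05% parasitemia final), exposed to compound two generations (96 h, 37 C, 5% CO2).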
Shiga toxin inh – inhibitors of Shiga toxin in Vero cells; Vero cells, Shiga toxin protein synthesis inhibition reporter; inhibition, % at 38.7 µM; 290,000 tested, 9.2% active; AID 2315; in the data active = inhibition mostly above about 28%, no sharp cut-off; inactive = mostly below about 43%; note: 0% is about no effect
CHX counter – counter-screen hit for Shiga toxin inhibitors, cycloheximide. cell reporter, cycloheximide protein synthesis inhibition counterscreen. max response, %. 300,000 tested, 12% active. AID 2314; in the data active = max response mostly above about 13%, no sharp cut-off; inactive = mostly below about 14%; note: read at 38.3 µM for the half of the compounds with a filed dose; 0% is about no effect
Pf growth 48h – inhibits P. falciparum growth in the first generation, 48 h; 310,000 tested, 5.9% active; P. falciparum luciferase growth in erythrocytes, 48 h; AID 504832; Potency, µM (top dose mostly 28.7 µM), for the others: at the top dose activity change, negative = inhibition, most hits filed as inhibitors; note: potency is the fitted concentration of half-maximal effect; % is set by controls: 0 for no effect and ±100 for the full control effect
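Luciferase-expressing parasites in RBCs, 2% Hct / 0.1% parasitemia final; RPMI 1640 + 0.5% Albumax; 37 C, 5% CO2, one generation; luminescence read-out, lower signal = inhibition.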
NS1 inh – influenza NS1 inhibition. Potency, µM (titrated, usually from 46.1 µM), for the others: at the highest dose activity, positive = more growth. 270,000 tested, 0.4% active. AID 2326; calls by dose curve; note: potency is the fitted concentration of half-maximal effect; actives are rising curves; nearly all actives have a fitted effect of over 50% in size
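Recovery from NS1-induced slow growth read by OD600 in budding yeast switched to galactose assay medium (pH 6.0, -URA) at 1:100 dilution. Compound 23 nl per well; the matching strain lacking NS1 serves as control.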
Starred values were filed as active, the others as inactive; ? = inconclusive; · = not tested or not shown; + = active, no number; [ ] = another dose, or the depositor's remark. Most compounds without a hit are left out; they make up all but 21% or so of the library. Unless noted, calls come from the whole dose curve; as a rule, active = well fitted curve in the direction sought with a large enough effect; inconclusive = small, poorly fitted or top-dose-only effect, or another doubt; inactive = no such curve, though single readings can be large; an effect the other way counts as inactive or inconclusive.

SMILES | FBPA Giardia inh | Pf growth 96h | Shiga toxin inh | CHX counter | Pf growth 48h | NS1 inh
CC(=O)COc1ccc2c(C)c(-c3ccccc3)c(=O)oc2c1 | -8.5% | 146.4% | 58.2* | 45.1* | 154.6% | ·
CCOc1cc(C2NC(=O)CCC2[N+](=O)[O-])cc(Br)c1OCC (stereo not given) | 4.4% | 3.1% | -6.3 | -1.8 | -28.5%[0.00184 µM] | 2.5%
COCOc1c2c(c(OCOC)c3c(OCOC)cccc13)/C(=N/N[S+](=O)([O-])c1ccc(C)cc1)C1=C2CCCC1 | -27.5% | · | · | · | · | ·
O=C(O)/C(=C\c1ccc(Cl)cc1)c1ccc(F)cc1 | 8.7% | 6.1% | 23.7 | -1.0 | 0.0% | -3.5%
Cc1cc(OCc2cn3cccnc3n2)ccc1Cl | -5.9% | 7.7% | 64.9* | 71.0* | 27.8% | 10.7%
CCOC(=O)c1ccc(NC(=S)NCc2ccccc2)cc1 | -2.5% | -18.1% | 21.0 | 11.6* | 34.5% | -13.4%
COc1ccc(C2C(C(=O)N3CCC4(CC3)OCCO4)CC(=O)N2c2ccc(OC)cc2)cc1 (stereo not given) | 11.0% | · | -7.0 | -1.8 | 11.7µM* | 0.8%
COC(=O)c1cccc(Nc2nc(-c3cccnc3)nc3ccccc23)c1 | 3.6% | ? | 13.5 | -1.6 | ? | 5.0%
O=C(NCC(c1cccs1)N1CCOCC1)c1ccc(Cl)nc1 (stereo not given) | · | 18.6% | · | · | 14.4% | ·
COCCCn1c(=O)/c(=C\c2ccccc2OC(C)C)s/c1=C(/C#N)C(=O)Nc1ccc(C(=O)O)cc1 | -22.0% | 1.47µM* | 14.2 | 6.5 | 1.85µM* | 3.1%
C=CCn1nc([N+](=O)[O-])nc1Sc1cccc2cccnc12 | -9.3% | 34.2% | 14.7 | -1.1 | -27.2% | -18.2%
CC(=O)c1ccc(OC(=O)c2cccs2)cc1 | -0.5% | 23.9% | -12.7 | -2.3 | 7.3% | 2.2%
Cc1ccc(OCc2cc(C(=O)NC(C)Cc3cnccn3)no2)cc1C (stereo not given) | 3.5% | -4.8% | 8.4 | 13.5 | -15.6% | -27.0%
COc1ccc(NC(=O)Cn2c(=O)cnc3ccccc32)cc1S(=O)(=O)N1CCCCC1 | · | -3.6% | · | · | ? | ·
CCN(C(=O)COC(=O)c1oc2ccc(OC)cc2c1C)C1CCS(=O)(=O)C1 (stereo not given) | · | 13.8% | · | · | 51.6% | ·
CCOc1ccc(NC(=O)C2CCN(C(=O)NC3CCCCC3)CC2)cc1 | 3.5% | ? | -2.9 | 0.5 | ? | 6.1%
COc1ccc(NC(C)=O)cc1S(=O)(=O)N1CCN(C(=O)c2ccccc2F)CC1 | 7.7% | ? | -2.7 | -2.2 | 2.08µM* | 3.8%
O=C1CSC(=S)N1/N=C/c1cc(Br)c(O)c(Br)c1 | -28.0% | ? | -13.3 | -1.6 | -2.3% | -30.2%
O=C(CC(=O)c1ccccc1)Nc1ccccc1C(F)(F)F | -5.1% | 11.7µM* | 29.8 | 31.9* | 21.0% | -1.7%
Nc1ncnc2nc(SCC(=O)Nc3ccccc3F)[nH]c12 | ? | ? | -13.5 | -1.6 | 11.6% | 20.6%
OCCC1CN(Cc2cccn2-c2cccnc2)CCN1C1CCCCC1 (stereo not given) | -7.1% | ? | 12.6 | -0.4 | 0.5% | -1.3%
Cn1c(SCCCC(=O)c2ccc(F)cc2)nnc1-c1ccncc1 | -2.2%[12.9 µM] | 10.4µM* | -6.4 | 8.6 | ? | -12.0%
Cc1cccn2c(=O)c(/C=C(\C#N)C(N)=O)c(N3CCN(c4cccc(Cl)c4)CC3)nc12 | 5.2% | 9.28µM* | -4.2 | 5.7 | ? | 13.7%
O=[N+]([O-])c1ccc(NS(=O)(=O)c2cccc3cccnc23)cc1 | -25.4% | 11.7µM* | · | -3.7 | 0.6% | 8.6%
Cc1ccc(NC(=O)c2cccc(N3C(=O)C4C5CCC(C5)C4C3=O)c2)c(C)c1 (stereo not given) | -9.2% | 16.5% | -3.0 | 5.9 | 10.4µM* | -7.9%
SMILES | FBPA Giardia inh | Pf growth 96h | Shiga toxin inh | CHX counter | Pf growth 48h | NS1 inh
COc1cc(C=O)ccc1OCCCCOc1ccccc1[N+](=O)[O-] | 1.5% | 1.7% | 34.9* | 14.8* | 15.5% | -21.0%
CCOc1cc2[nH]c(=O)n(CCCN3CCN(c4ccc(OC)cc4)CC3)c(=O)c2cc1OCC | 0.4% | ? | -8.8 | 1.9 | ? | ·
CCCc1cc(C(=O)Nc2c(C)n(C)n(-c3ccccc3)c2=O)no1 | -7.1% | 9.28µM* | 21.7 | -3.8 | · | 7.3%
c1ccc2c(c1)nc(N1CCOCC1)c1nnnn12 | 0.9% | ? | + | 32.3* | 54.9% | 14.2%
CC(C)c1nc2oc3c(NCC4CCCO4)ncnc3c2c2c1CCC2 (stereo not given) | -10.3% | 2.94µM* | -14.7 | -5.8 | 1.85µM* | -52.9%
CCNC(=S)N(CCCN(C)C)Cc1cc2cc3c(cc2[nH]c1=O)OCCO3 | 6.9% | ? | · | -3.0 | -0.8% | 1.2%
COc1ccc(-c2cc3cc(OC)c(OC)cc3c(C)n2)cc1 | -18.3% | ? | 75.1* | 33.7* | 95.7% | -38.2%
CN(C(=O)COc1ccc(Br)cc1Cl)C1CCCCC1 | 4.6% | -0.8% | 53.2* | 24.0* | -2.7% | -3.8%
FC(F)(F)c1ccc(-n2cnc3ccccc32)nc1 | -13.8% | -24.4% | 45.6* | 33.0* | 15.5% | -12.9%
Cc1cccc(OCC(=O)N2CCCc3ccccc32)c1 | 4.9% | 0.0% | 2.0 | 5.5 | -8.5% | -5.2%
COc1ccc(C[C@@H]2CN3C(=NC[C@@H]3C)N2CCNC(=O)c2ccc(C)c(Br)c2)cc1 | 1.0% | 13.1µM* | -13.3 | -1.0 | ? | 2.2%
COc1ccc(CNC(=O)[C@H](C)NC(=O)C2CCN(S(=O)(=O)c3ccc(F)cc3)CC2)cc1 | -17.1% | 20.1% | 11.6 | 2.2 | 0.0% | 3.9%
N=C1/C(=C/c2cccs2)C(=O)N=C2SN=C(SCc3ccccc3)N12 | 20.9% | ? | 37.4* | 26.4* | 3.8% | 18.6%
O=C(CNC(=O)c1ccccc1F)OCn1nnc2ccccc2c1=O | · | -4.2% | · | · | 3.8% | ·
CC(OC(=O)CC1Sc2ccccc2NC1=O)C(=O)NC1CCCC1 (stereo not given) | 3.7% | -9.8% | -11.2 | -4.4 | 2.9% | 13.0%
COc1ccccc1-c1sc2ccccc2c1-c1ccccc1OC | · | 2.62µM* | · | · | 13.1µM* | ·
COc1ccccc1-c1nc(COc2ccc(Cl)cc2Cl)no1 | -2.3% | 301.1% | 91.1* | 51.7* | 252.0% | -4.0%
Cc1ccc(C)n1-c1cccc(NC(=O)c2ccccc2)c1 | -3.5% | 13.4% | 38.5* | 19.2* | ? | 10.3%
Cc1ccc(OCc2nnc(N)s2)cc1C | -6.1% | 42.1% | 59.2* | 20.7* | 44.7% | 0.9%
CN(C)c1ccc(/C=N/NC(=O)CCC(=O)NCc2ccccc2)cc1 | -0.2% | -1.1% | 1.3 | -1.5 | 6.5% | -40.9%
O=P(O)(O)O[C@@H]1[C@H](O)[C@H](O)[C@@H](OP(=O)(O)O)[C@H](OP(=O)(O)O)[C@H]1O | 11.1% | · | -3.6 | 1.3 | · | ·
O=C1N=C(N2C=CC(=C3C=CNC=C3)C=C2)/C(=C/N=NC(=O)c2ccccc2O)S1 | · | 2.8% | 53.5* | 25.9* | -24.0% | 17.9%
CCOC(=O)N1CCC(NC(=O)c2sc3nc4n(c(=O)c3c2C)CCCC4)CC1 | 0.5% | 2.33µM* | -7.7 | -3.2 | · | -4.6%
